HPGD inh = blocks human HPGD enzyme activity | Potency, µM, without a hit: top-dose activity change, negative = inhibition, most hits filed as inhibitors | 150,000 tested, 4.3% active | purified HPGD, NADH fluorescence kinetic, PGE2 substrate | P15428; also: potency is read from the fitted curve at half-maximal effect
Target sequence (P15428 whole entry, looked up): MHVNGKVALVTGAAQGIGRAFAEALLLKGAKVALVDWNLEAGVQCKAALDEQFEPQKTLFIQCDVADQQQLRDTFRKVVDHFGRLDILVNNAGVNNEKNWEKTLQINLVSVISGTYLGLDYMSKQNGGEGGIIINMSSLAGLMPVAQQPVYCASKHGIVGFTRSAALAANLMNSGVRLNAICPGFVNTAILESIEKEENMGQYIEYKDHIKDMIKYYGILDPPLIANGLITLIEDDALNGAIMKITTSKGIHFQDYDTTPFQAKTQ
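NADH formation kinetics: reaction with 30 uM PGE2 and 1 mM NAD+ (final), 20 nM enzyme, Tris-HCl pH 8 with Tween 20, after 15 min compound preincubation at room temperature. Fluorescence change, last versus first of five reads.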
Lamin A splicing = LMNA splicing modulation; HeLa LMNA splicing GFP/RFP minigene ratio, 48 h; Potency, µM (series often up to 46.1 µM), without a hit: top-dose ratio change, negative = inhibition, actives largely listed as inhibitors; 200,000 tested, 0.01% active; AID 1487; active = well fitted inhibition curve with a large enough effect in the signal ratio, with a control signal flat, not every such curve was filed as active; inconclusive = small, poorly fitted or top-dose-only effect, or effect the other way, or a change in a side signal; the % refers to the signal ratio; also: potency is read from the fitted curve at half-maximal effect
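S3 HeLa cells stably expressing lamin A-EGFP splicing minigene plus DsRed2, 600 cells/well, 48 h compound exposure at 37C. Laser-scanning cytometry; analysed as GFP (500-530 nm)/RFP (575-640 nm) total intensity ratio; 0.5% DMSO vehicle.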
KinaseGlo FLuc = blocks Kinase-Glo luciferase, a counter-screen artifact. Q27757. Kinase-Glo luciferase, ATP luminescence, 8 min. Potency, µM (titrated, usually from 38.3 µM), inactives show at the top dose activity change, negative = inhibition, hits mostly inhibitors. 200,000 tested, 0.28% active. AID 1379; active = well fitted inhibition curve with a large enough effect; inconclusive = small, poorly fitted or top-dose-only effect; also: potency is read from the fitted curve at half-maximal effect; nearly all actives have a fitted effect of over 60% in size
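Compound is pinned into ATP-containing buffer (10 uM ATP, imidazole pH 7.2, 7 mM MgCl2). Kinase-Glo luciferase reagent is then added. Light output is recorded following an 8-min room-temperature incubation.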
PNC inhibitor = blocks assembly of the perinucleolar compartment. PC3M PTB-GFP, PNC prevalence imaging, 16 h; stronger effect = lower value. activity change (PNC), negative = inhibition, % at 10 µM. 140,000 tested, 3.1% active;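 active = readout at or below -70, meaning at least 70% loss of cells showing the perinucleolar compartment, a nuclear body marking cancer cells; inconclusive = readout between -30 and a set limit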;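 also: plate controls were DMSO wells for no effect and camptothecin positive control wells for full effect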
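Compounds are pinned in duplicate onto adhered PC3M cells stably expressing GFP-tagged PTB and incubated 16 h at 37 C. Cells are then fixed, nuclei stained with Hoechst, and PNC-positive cells counted.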
ALDH1A1 inh = blocks purified human ALDH1A1 activity | P00352 | Purified ALDH1A1, NADH fluorescence, propionaldehyde substrate | 220,000 tested, 7.3% active | AID 1030 | Potency, µM (series often up to 75.3 µM), for the others: top-dose activity, negative = inhibition, hits mostly inhibitors;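 also: potency is read from the fitted curve at half-maximal effect; plate controls were no enzyme wells and a reference inhibitor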
Target sequence (P00352 whole entry, looked up): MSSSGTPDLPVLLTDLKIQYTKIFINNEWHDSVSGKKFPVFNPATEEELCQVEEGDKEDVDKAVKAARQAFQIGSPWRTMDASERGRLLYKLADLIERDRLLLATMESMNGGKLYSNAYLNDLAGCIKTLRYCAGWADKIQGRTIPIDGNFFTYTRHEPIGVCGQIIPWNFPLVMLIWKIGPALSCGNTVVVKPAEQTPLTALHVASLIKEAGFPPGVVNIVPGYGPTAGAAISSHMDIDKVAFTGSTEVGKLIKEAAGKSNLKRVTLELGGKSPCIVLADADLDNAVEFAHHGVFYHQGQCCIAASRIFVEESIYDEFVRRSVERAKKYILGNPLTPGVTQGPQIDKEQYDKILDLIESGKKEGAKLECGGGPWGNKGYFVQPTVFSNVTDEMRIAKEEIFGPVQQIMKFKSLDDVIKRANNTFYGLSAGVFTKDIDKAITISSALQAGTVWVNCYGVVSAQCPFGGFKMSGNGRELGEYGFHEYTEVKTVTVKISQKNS
The depositor's hits bear a star; [ ] = dose if it differs, or a comment. A selection: hits, their analogues and other compounds. The true share with any hit is near 10%. Unless noted, calls follow the shape of the dose curve; as a rule, active = well fitted inhibition curve with a large enough effect (not every such curve was filed as active); inconclusive = small, poorly fitted or top-dose-only effect, or another doubt; inactive = no such curve, though single readings can be large or run the other way. Unless noted, % is scaled to controls: 0 for no effect and ±100 for the full control effect.

Results for Cc1ccccc1CSc1nnc2[nH]c(=O)cc(C)n12 ?
Lamin A splicing: 9%[46 µM]

What do the screens show for `O=C(CSCc1ccccc1)NNC(=S)Nc1cccc(Cl)c1Cl`?
HPGD inh: -10%; Lamin A splicing: -10%; KinaseGlo FLuc: 4%; PNC inhibitor: 10; ALDH1A1 inh: 3.5µM*

How did CCOC(=O)CSc1nnc(N)s1 do in these assays?
HPGD inh: -13%; Lamin A splicing: -4%; KinaseGlo FLuc: 6%; PNC inhibitor: -12; ALDH1A1 inh: inconclusive

What do the screens show for `COc1ccccc1CNC(=O)c1ccc(S(=O)(=O)N2CCCC2)cc1`?
Lamin A splicing: inconclusive; PNC inhibitor: -28; ALDH1A1 inh: inconclusive

How did O=C(COc1ccc(Cl)cc1Cl)NCc1ccncc1 do in these assays?
HPGD inh: 25µM*; Lamin A splicing: inconclusive; KinaseGlo FLuc: -7%; PNC inhibitor: -23; ALDH1A1 inh: inconclusive

How did COC(=O)C1=C(C)[C@@H](O)[C@@H](C)[C@](C)(c2cc(OC)c(C)c(OC)c2COc2ccccc2)O1 do in these assays?
HPGD inh: -10%; KinaseGlo FLuc: 0%; ALDH1A1 inh: 11%

What do the screens show for `CCn1c(Cc2ccccc2)nnc1SCC(=O)Nc1ccccc1N1CCOCC1`?
HPGD inh: 1%; Lamin A splicing: inconclusive; KinaseGlo FLuc: -3%; PNC inhibitor: -23; ALDH1A1 inh: 8.9µM*

Results for CSc1ncc(C(=O)NCc2cccc(C)c2)c(-c2ccccc2)n1 ?
Lamin A splicing: 2%[46 µM]

How did COc1cc(C(=O)NC(c2ccccc2)c2ccccc2)cc(Cl)c1OC do in these assays?
HPGD inh: -2%; Lamin A splicing: -10%; KinaseGlo FLuc: 3%; PNC inhibitor: inconclusive; ALDH1A1 inh: 2µM*

What do the screens show for `CCC(CCC(C)C1CCC2C3CCC4CC(O)CC[C@@]4(C)C3CC[C@@]12C)C(C)C` (stereo partly drawn)?
HPGD inh: -2%; Lamin A splicing: 10%; KinaseGlo FLuc: 0%; ALDH1A1 inh: -1%

Results for Cn1cnnc1SCC(=O)Nc1ccc2nc(SCc3cccc4ccccc34)sc2c1 ?
HPGD inh: -17%; Lamin A splicing: inconclusive; KinaseGlo FLuc: -5%; PNC inhibitor: inconclusive; ALDH1A1 inh: 14µM*

How did O=C(COc1cccc(NC(=O)c2cccs2)c1)c1ccc(F)cc1 do in these assays?
HPGD inh: 16µM*; Lamin A splicing: inconclusive; KinaseGlo FLuc: 0%; PNC inhibitor: 32; ALDH1A1 inh: 0%

What do the screens show for `COc1ccc(CNC(=O)C(=O)NCC(c2ccco2)S(=O)(=O)c2ccc(Cl)cc2)cc1` (stereo not drawn)?
Lamin A splicing: -2%[46 µM]

What do the screens show for `CCOC(=O)C1CCCN(C(=O)c2ccc(CNc3c(N4CCC(C)CC4)c(=O)c3=O)cc2)C1` (stereo not drawn)?
HPGD inh: 10µM*; Lamin A splicing: -9%; KinaseGlo FLuc: 2%; PNC inhibitor: 9; ALDH1A1 inh: inconclusive

Results for COC(=O)C1=C(C(=O)OC)[C@@H]2N(C)c3ccccc3[C@@]23C[C@@H](C(=O)OC)N(S(=O)(=O)c2ccc([N+](=O)[O-])cc2)C3=N1 ?
HPGD inh: -6%; Lamin A splicing: -17%[9.22 µM]; KinaseGlo FLuc: -6%[7.66 µM]; ALDH1A1 inh: 2%[13.5 µM]

How did CS(=O)(=O)N(CC(=O)NCc1ccncc1)c1ccc(F)c(Cl)c1 do in these assays?
Lamin A splicing: -13%[46 µM]; KinaseGlo FLuc: 1%; ALDH1A1 inh: 15%

What do the screens show for `COc1ccc(-c2[nH]nc3nc(-c4cc(Br)ccc4OC)cc(C(=O)O)c23)cc1`?
Lamin A splicing: -13%[46 µM]

Results for C/C(CCC(=O)OC[C@@H]1O[C@H](C#Cc2ccccc2)C=C[C@@H]1Oc1ccc(C)cc1)=N/O[C@@H](C)CN1CCCc2nc(C)c(C)cc21 ?
ALDH1A1 inh: -9%[13.5 µM]

Results for COc1ccc(CCNS(=O)(=O)c2ccc(C3CNC(=O)C3)cc2)cc1OC (stereo not drawn) ?
HPGD inh: -12%; Lamin A splicing: -2%; KinaseGlo FLuc: -2%; PNC inhibitor: -119*; ALDH1A1 inh: -11%

Results for CCN(CC)c1ccc(NC(=O)c2cc(OC)cc(OC)c2)c(C)c1 ?
HPGD inh: -7%; Lamin A splicing: inconclusive; KinaseGlo FLuc: -1%; PNC inhibitor: -89*; ALDH1A1 inh: -2%

How did O=C(Cn1nnc(-c2ccccc2)n1)N/N=C/c1cc([N+](=O)[O-])ccc1O do in these assays?
HPGD inh: 14µM*; Lamin A splicing: -11%; KinaseGlo FLuc: 3%; PNC inhibitor: inconclusive; ALDH1A1 inh: inconclusive

What do the screens show for `Cc1cc(C)nc(-n2cc(C(=O)c3cc(F)ccc3O)cn2)n1`?
HPGD inh: -13%; Lamin A splicing: -12%; KinaseGlo FLuc: 2%; PNC inhibitor: 73; ALDH1A1 inh: 10µM*

Results for CCCc1[nH]nc2c1C(/C(C)=C/c1ccccc1)C(C#N)=C(N)O2 (stereo not drawn) ?
HPGD inh: -9%; Lamin A splicing: inconclusive; KinaseGlo FLuc: 4%; PNC inhibitor: inconclusive; ALDH1A1 inh: 14µM*

How did CCOc1ccc(CNC(=O)CCC(=O)N2CC3CCCN3c3ccccc32)cc1 (stereo not drawn) do in these assays?
Lamin A splicing: -10%[46 µM]

How did CCNC(=O)c1sc(=S)n(CC)c1N do in these assays?
HPGD inh: 18µM*; Lamin A splicing: 8%; KinaseGlo FLuc: -1%; PNC inhibitor: 32; ALDH1A1 inh: inconclusive

How did COc1ccc(CNC(=O)CN(Cc2ccccc2)C(=O)c2csnn2)cc1 do in these assays?
HPGD inh: -6%; Lamin A splicing: 9%; KinaseGlo FLuc: 0%; PNC inhibitor: inconclusive; ALDH1A1 inh: inconclusive

How did NCOC(=O)Cc1ccc(Br)cc1 do in these assays?
HPGD inh: -2%; KinaseGlo FLuc: -2%[7.66 µM]; ALDH1A1 inh: -3%[13.5 µM]

What do the screens show for `CC(=O)Nc1nc(-c2ccc(Br)s2)cs1`?
HPGD inh: -5%; Lamin A splicing: inconclusive; KinaseGlo FLuc: -3%; PNC inhibitor: inconclusive; ALDH1A1 inh: -12%

What do the screens show for `CCCNC(=O)OC[C@@H]1O[C@H](CCO/N=C\c2ccc(C(=O)N3[C@H](c4ccc(C)cc4)[C@@H](C)CC[C@H]3C(=O)OC)cc2)C=C[C@@H]1Oc1ccc(OC)cc1`?
ALDH1A1 inh: -5%[13.5 µM]

Results for O=C(Nc1c(C(=O)O)[nH]c2ccccc12)NC1CCCCC1 ?
HPGD inh: inconclusive; Lamin A splicing: inconclusive; KinaseGlo FLuc: -7%; PNC inhibitor: -100*; ALDH1A1 inh: inconclusive

Results for CN(CC(=O)N1CCCCCC1)S(=O)(=O)c1ccc(F)cc1 ?
Lamin A splicing: 14%[46 µM]; KinaseGlo FLuc: -3%; ALDH1A1 inh: -1%

How did Cc1ccccc1CSc1nc2c(c(=O)[nH]1)CCC2 do in these assays?
HPGD inh: 3.5µM*; Lamin A splicing: inconclusive; KinaseGlo FLuc: -8%; PNC inhibitor: 3; ALDH1A1 inh: 9%

Results for CN(c1ccc(Cl)cc1)S(=O)(=O)c1nnc(NC(=O)C2CCCCC2)s1 ?
Lamin A splicing: 1%[46 µM]

How did COc1ccc(NC(=O)Nc2cc(C)ccc2OC)cc1 do in these assays?
HPGD inh: -16%; Lamin A splicing: 4%; KinaseGlo FLuc: inconclusive; PNC inhibitor: -82*; ALDH1A1 inh: -15%

Screening results from PubChem BioAssay.
